The values that follow come from PubChem BioAssay (NCATS).

Each structure is given as a SMILES string. “And” between values parts separate entries of the source, which are not always exact repeats. Equal values may be shown once. Results filed as inconclusive are left out. The source made the active and inactive calls. Unless noted, calls come from the whole dose curve.

The nature of assay [1]: qHTS assay for small molecule antagonists of peroxisome proliferator-activated receptor delta signaling (AID 588535; active = well fitted inhibition curve with a large enough effect in the signal ratio, with a control signal flat, not every such curve was filed as active; the % refers to the signal ratio;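 for max response: cells co-treated with a PPAR-delta agonist as stimulator during compound exposure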). The following applies: HEK293T PPARd-UAS-bla, beta-lactamase FRET ratio, 18 h; 460 nm channel. The gist of the method: (§1)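 Antagonist-mode beta-lactamase reporter (GeneBLAzer PPAR-delta-UAS-bla) in HEK293T cells, 2% charcoal/dextran FBS, 4000 cells/well. Compound titrations, 18 h at 37 C; CCF4 ratio read, IC50 and efficacy from Hill fits.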
A general note: qHTS replaces the single test concentration by a dilution series.

Assay [2] concerns the target Peroxisome proliferator-activated receptor delta (Homo sapiens) (UniProt Q03181). The assay is described as above. The settings on record: HEK293T PPARd-UAS-bla, beta-lactamase FRET ratio, 18 h; series mostly up to 76.7 µM. A digest of the protocol:
as §1

Assay [3] in a line: qHTS assay for small molecule agonists of retinoid X receptor alpha signaling (AID 588544). The settings on record: HEK293T RXRa-UAS-bla, beta-lactamase reporter, 18 h; 530 nm emission.
A short description of assay [4]: qHTS assay for small molecule agonists of the antioxidant response element (ARE) signaling pathway (AID 651741; active = well fitted activation curve with a large enough effect in the signal ratio; the % refers to the signal ratio; note: potency is the fitted concentration of half-maximal effect; for activation: % of control where 0% means no effect). The settings on record: HepG2 ARE-bla reporter, beta-lactamase FRET ratio, 16 h; series mostly up to 96 µM. A digest of the protocol:
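CellSensor ARE-bla HepG2 cells (2,000/well) carrying ARE-driven beta-lactamase, exposed 16 h at 37 C. LiveBLAzer B/G FRET substrate added for 2 h at room temperature; fluorescence intensity read.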

The target of assay [5] is Glucocorticoid receptor (Homo sapiens) (UniProt P04150). Kind of assay: qHTS assay for small molecule agonists of glucocorticoid receptor signaling (AID 588532; active = well fitted curve in the direction sought with a large enough effect in the signal ratio, with a control signal flat; the % refers to the signal ratio;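 note: 100% = dexamethasone at 0.1 µM and 0% = DMSO only wells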). The following applies: HeLa MMTV-bla, beta-lactamase ratio, agonist, 18 h; activation: stronger effect = higher value, percent of dexamethasone control, DMSO zero. The gist of the method:
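Cells were plated and rested 3-5 h at 37 C, compounds were added in titration and incubated 18 h, then CCF4 substrate was loaded for 2 h at RT before reading blue/green fluorescence. EC50 came from Hill-equation fitting.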

Assay [6] shares this target. Kind of assay: qHTS assay for small molecule antagonists of glucocorticoid receptor signaling (AID 588533; active = well fitted inhibition curve with a large enough effect in the signal ratio, with a control signal flat, not every such curve was filed as active; the % refers to the signal ratio;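 note: cells stimulated with 2 nM dexamethasone as agonist; % is set by controls: 0 for no effect and ±100 for the full control effect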). The following applies: HeLa MMTV-bla, GRE beta-lactamase ratio, antagonist mode, 18 h; series mostly up to 76.8 µM. A digest of the protocol:
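Antagonist-mode qHTS: compound titrations added to GRE-bla HeLa cells, then dexamethasone 2 nM final; 18 h, 37 C. CCF4 FRET fluorescence normalized to dexamethasone and DMSO; IC50 from Hill fit.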

Assay [7] can be described thus: qHTS assay for small molecule activators of the human pregnane X receptor (PXR) signaling pathway (AID 720659; call rule not given here; note: 0% is about no effect). The following applies: DPX-2 HepG2 CYP3A4-luciferase, 24 h; series mostly up to 92.3 µM.
The target of assay [8] is Androgen receptor (Homo sapiens) (UniProt P10275). Kind of assay: qHTS assay for small molecule agonists of androgen receptor signaling (AID 588515; active = well fitted curve in the direction sought with a large enough effect in the signal ratio, with a control signal flat; the % refers to the signal ratio; note: % is set by controls: 0 for no effect and ±100 for the full control effect). The following applies: AR-UAS-bla HEK293, beta-lactamase ratio, agonist 16 h; stronger effect = higher value. The gist of the method: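 EC50 and efficacy came from Hill fits of titrations (up to 92 uM) normalized to 30 nM R1881 as 100% and DMSO as 0%. Compound exposure was 16 h at 37 C on AR-UAS-bla HEK293 cells, with a 405/460/530 nm CCF4 fluorescence read.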
Sequence of Androgen receptor (Homo sapiens) (P10275 whole entry, looked up): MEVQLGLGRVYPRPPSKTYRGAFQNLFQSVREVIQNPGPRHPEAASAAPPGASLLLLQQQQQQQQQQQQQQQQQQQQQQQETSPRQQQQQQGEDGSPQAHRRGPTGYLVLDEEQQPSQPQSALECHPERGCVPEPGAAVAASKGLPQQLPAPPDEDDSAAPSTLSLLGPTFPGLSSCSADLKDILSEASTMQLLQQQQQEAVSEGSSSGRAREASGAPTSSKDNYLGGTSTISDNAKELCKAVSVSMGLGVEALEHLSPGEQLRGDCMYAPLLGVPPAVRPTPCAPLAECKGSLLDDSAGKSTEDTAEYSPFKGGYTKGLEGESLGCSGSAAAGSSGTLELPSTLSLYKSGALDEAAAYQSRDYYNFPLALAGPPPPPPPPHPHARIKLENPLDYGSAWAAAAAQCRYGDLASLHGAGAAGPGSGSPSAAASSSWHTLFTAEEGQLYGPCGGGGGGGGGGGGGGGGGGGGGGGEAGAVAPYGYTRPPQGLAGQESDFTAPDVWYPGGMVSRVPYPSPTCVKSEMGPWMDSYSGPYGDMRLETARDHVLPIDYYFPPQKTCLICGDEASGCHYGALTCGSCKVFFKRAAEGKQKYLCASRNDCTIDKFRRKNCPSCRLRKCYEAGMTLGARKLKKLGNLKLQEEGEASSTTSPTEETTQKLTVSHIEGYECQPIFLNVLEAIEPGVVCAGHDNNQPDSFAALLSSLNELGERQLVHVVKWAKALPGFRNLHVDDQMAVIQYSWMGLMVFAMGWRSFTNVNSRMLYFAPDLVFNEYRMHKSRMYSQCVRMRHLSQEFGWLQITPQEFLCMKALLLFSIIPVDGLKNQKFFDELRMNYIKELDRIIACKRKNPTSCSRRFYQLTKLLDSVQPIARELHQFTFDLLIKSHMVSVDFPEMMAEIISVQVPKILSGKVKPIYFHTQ

Assay [9] addresses Bile acid receptor (Homo sapiens) (UniProt Q96RI1). The experiment in a line: qHTS assay for small molecule antagonists of farnesoid X receptor signaling (AID 588526). Note: potency is the fitted concentration of half-maximal effect. The settings on record: HEK293T FXR-UAS-bla, beta-lactamase ratio, antagonist mode; series mostly up to 76.7 µM. A digest of the protocol: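 Antagonist mode: titrated compounds tested against chenodeoxycholic acid stimulation (normalized to 50 uM CDCA and DMSO) in GeneBLAzer HEK293T cells for 16 h. Beta-lactamase read by CCF4 fluorescence; IC50 from Hill fits.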

For assay [10] the target is unchanged. The experiment in a line: qHTS assay for small molecule agonists of farnesoid X receptor signaling (AID 588527).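 Note: 0% = vehicle basal and 100% = reference agonist.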 The settings on record: HEK293T FXR-UAS-bla, beta-lactamase ratio, 16 h; activation: stronger effect = higher value. The gist of the method:
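FXR-UAS-bla HEK293T, 10% dialyzed FBS; cpds up to 92 uM titration, 16 h 37 C; CCF4 dye 2 h RT; fluorescence. Normalized to chenodeoxycholic acid 100 uM (100%) and DMSO (0%); Hill fit gives EC50, efficacy.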

Assay [11] can be described thus: qHTS assay for small molecule activators of the nuclear factor-kappa B (NF-kB) signaling pathway (AID 651749; active = well fitted activation curve with a large enough effect in the signal ratio; the % refers to the signal ratio; note: % of control where 0% means no effect). The settings on record: NF-kB-bla ME-180 cells, beta-lactamase FRET ratio, 16 h; activation: stronger effect = higher value. A digest of the protocol: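 NF-kB-bla ME-180 cells carrying a beta-lactamase reporter under an NF-kB response element, 2,000 cells/well, exposed to compound for 16 hr at 37C; FRET-based beta-lactamase fluorescence read-out of pathway activation.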

Assay [12] deals with Androgen receptor (Homo sapiens) (UniProt P10275). Kind of assay: qHTS assay for small molecule antagonists of androgen receptor signaling (AID 588516; active = well fitted curve in the direction sought with a large enough effect in the signal ratio, with a control signal flat, not every such curve was filed as active; the % refers to the signal ratio; note: potency is the fitted concentration of half-maximal effect). The following applies: AR-UAS-bla HEK293, beta-lactamase ratio, antagonist mode, 16 h; series mostly up to 76.8 µM. The gist of the method: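 HEK293 AR-UAS-bla cells, 10% dialyzed FBS medium; cpd titration + R1881 10 nM final, 16 h 37 C; CCF4 2 h RT; FRET ratio; IC50/efficacy via Hill fit.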

The target in assay [13] is Cytochrome P450 3A4 (Homo sapiens) (UniProt P08684). The experiment in a line: qHTS Assay for Inhibitors and Substrates of Cytochrome P450 3A4 (AID 884; active = well fitted curve in the direction sought with a large enough effect; an effect the other way counts as inactive or inconclusive; note: potency is the fitted concentration of half-maximal effect; nearly all actives have a fitted effect of over 50% in size). The settings on record: recombinant CYP3A4, Luciferin-PPXE luminescence; series mostly up to 57.1 µM. The gist of the method: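 20 nM human CYP3A4 with 25 uM Luciferin-PPXE (at KM) in 200 mM KPO4, preincubated 10 min with compound; NADPH regeneration started a 60 min RT reaction. Luciferin detected by luminescence, normalized to 57 uM ketoconazole as full inhibition.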
Sequence of Cytochrome P450 3A4 (Homo sapiens) (P08684 whole entry, looked up): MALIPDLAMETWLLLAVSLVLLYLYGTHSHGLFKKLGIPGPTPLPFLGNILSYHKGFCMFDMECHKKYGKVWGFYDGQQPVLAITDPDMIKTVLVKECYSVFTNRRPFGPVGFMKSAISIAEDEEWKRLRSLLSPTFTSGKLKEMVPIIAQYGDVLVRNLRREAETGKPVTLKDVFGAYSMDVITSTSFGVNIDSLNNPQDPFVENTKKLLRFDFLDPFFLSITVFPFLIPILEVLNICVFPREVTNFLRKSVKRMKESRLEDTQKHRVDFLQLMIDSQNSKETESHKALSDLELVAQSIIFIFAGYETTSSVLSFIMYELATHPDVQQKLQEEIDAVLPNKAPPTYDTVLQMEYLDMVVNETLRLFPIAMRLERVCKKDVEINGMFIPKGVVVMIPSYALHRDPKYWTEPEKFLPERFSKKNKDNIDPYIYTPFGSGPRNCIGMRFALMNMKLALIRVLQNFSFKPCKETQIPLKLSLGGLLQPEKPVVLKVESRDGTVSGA

Assay [14] shares this target. Kind of assay: qHTS Assay for Activators of Cytochrome P450 3A4 (AID 885; active = well fitted curve in the direction sought with a large enough effect; an effect the other way counts as inactive or inconclusive; note: nearly all actives have a fitted effect of over 65% in size). The following applies: recombinant CYP3A4, Luciferin-PPXE luminescence, 60 min; series mostly up to 57.1 µM. The gist of the method:
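20nM CYP3A4 + 25uM Luciferin-PPXE (=KM), 200mM KPO4; cpd 10 min RT; NADPH regen, 60 min RT; stop w/ detection buffer, 20 min; luminescence. Normalized to 57 uM ketoconazole.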

Assay [15] in a line: Cell Viability - LYMP2-001 (AID 921; active = well fitted curve in the direction sought with a large enough effect; an effect the other way counts as inactive or inconclusive;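 note: potency is the fitted concentration of half-maximal effect; cells exposed to compound for 24 h at 37 °C; nearly all actives have a fitted effect of over 70% in size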). The settings on record: LYMP2-001 lymphoblastoid cell viability; series mostly up to 92.2 µM. A digest of the protocol:
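CellTiter-Glo luminescence (intracellular ATP) after 24 hr compound exposure at 37 C, 2500 lymphoblastoid cells/well in complete medium. AC50 fitted with standard Hill equation; tetraoctylammonium bromide positive control.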

Sequence of Bile acid receptor (Homo sapiens) (Q96RI1 whole entry, looked up): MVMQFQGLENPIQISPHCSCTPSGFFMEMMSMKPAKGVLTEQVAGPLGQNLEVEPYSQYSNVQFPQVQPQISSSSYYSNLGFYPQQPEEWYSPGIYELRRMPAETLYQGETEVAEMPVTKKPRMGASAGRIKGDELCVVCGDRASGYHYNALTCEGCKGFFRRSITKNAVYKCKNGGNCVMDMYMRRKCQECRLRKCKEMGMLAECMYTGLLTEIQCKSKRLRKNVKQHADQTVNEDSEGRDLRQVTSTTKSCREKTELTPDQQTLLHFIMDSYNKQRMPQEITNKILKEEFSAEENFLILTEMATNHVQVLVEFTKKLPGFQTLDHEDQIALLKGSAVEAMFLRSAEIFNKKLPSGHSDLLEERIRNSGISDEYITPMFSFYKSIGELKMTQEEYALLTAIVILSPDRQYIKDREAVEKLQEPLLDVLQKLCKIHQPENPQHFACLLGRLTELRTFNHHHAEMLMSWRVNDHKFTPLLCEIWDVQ
Sequence of Glucocorticoid receptor (Homo sapiens) (P04150 whole entry, looked up): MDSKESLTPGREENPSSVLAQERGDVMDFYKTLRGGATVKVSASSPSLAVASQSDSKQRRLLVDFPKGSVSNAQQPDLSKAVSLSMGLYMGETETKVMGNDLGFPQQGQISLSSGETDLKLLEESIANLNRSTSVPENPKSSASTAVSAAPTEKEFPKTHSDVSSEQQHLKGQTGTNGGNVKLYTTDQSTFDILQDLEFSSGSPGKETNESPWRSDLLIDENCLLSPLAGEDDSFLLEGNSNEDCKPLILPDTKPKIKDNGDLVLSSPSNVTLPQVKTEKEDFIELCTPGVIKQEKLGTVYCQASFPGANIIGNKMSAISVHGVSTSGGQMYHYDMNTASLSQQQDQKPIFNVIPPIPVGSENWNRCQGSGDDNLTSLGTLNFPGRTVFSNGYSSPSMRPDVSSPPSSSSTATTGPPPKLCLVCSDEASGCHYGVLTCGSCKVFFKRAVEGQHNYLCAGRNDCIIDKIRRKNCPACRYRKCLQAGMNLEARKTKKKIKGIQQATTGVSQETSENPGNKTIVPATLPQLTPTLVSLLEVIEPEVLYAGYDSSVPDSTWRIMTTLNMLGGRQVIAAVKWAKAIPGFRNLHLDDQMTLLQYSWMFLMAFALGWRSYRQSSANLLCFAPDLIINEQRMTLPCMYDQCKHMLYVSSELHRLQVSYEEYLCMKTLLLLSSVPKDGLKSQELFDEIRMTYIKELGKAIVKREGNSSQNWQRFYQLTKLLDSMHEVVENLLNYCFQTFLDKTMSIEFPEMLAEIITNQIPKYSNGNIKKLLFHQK
Sequence of Peroxisome proliferator-activated receptor delta (Homo sapiens) (Q03181 whole entry, looked up): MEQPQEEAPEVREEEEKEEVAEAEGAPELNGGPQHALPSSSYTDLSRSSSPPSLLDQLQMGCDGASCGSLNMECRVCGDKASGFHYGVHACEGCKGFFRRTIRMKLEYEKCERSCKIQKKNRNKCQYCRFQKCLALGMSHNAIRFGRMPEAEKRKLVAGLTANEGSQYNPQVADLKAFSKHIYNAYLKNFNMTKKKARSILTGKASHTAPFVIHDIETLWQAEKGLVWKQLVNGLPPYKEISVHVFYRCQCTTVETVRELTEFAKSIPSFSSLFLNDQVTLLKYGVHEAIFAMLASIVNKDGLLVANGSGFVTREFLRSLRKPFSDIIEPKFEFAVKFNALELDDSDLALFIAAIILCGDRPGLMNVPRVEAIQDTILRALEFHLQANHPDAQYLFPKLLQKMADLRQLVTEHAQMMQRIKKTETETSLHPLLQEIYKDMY

On to `CCOP(=S)(OCC)Oc1ccc(S(C)=O)cc1` (stereo not given), for which the max response in [1] is -64.2%; in assay [3] it was -0.202%. In addition, the Potency entry in assay [2] and in assay [4] was “inactive” throughout.

With `Nc1nc(N)nc(Cl)n1`, in assay [5], the activation was -0.33% (inactive) and 1.13% (inactive). Moreover, the Potency result in [6] was “inactive”. Moreover, the outcome in assay [7] was inactive.

`CCSC(C)CC1CC(=O)C(/C(CC)=N/OC/C=C/Cl)=C(O)C1` (stereo not given): the activation in [8] is 3.31% (inactive); in assay [10] it was 0.0799% (inactive); in assay [5] it was -3.59% (inactive); in assay [11], 0.614% (inactive). In addition, the Potency entry in assay [9] and in assay [2] was “inactive” each time. In addition, the max response in assay [1] worked out at 62.4%.

As to `O=P(OCC(Br)CBr)(OCC(Br)CBr)OCC(Br)CBr` (stereo not given), the activation in assay [8] was -12.7% (inactive). Also, the max response in [1] is -17.7%. The Potency entry in assay [2] is “inactive”. In assay [4], the Potency was 15.4 µM (active).

As for `C=C(C)CN(CC)c1c([N+](=O)[O-])cc(C(F)(F)F)cc1[N+](=O)[O-]`, the results for the activation in assay [5] and in assay [11] were 1.61% (inactive) and -4.66% (inactive), respectively. In addition, the max response in [1] came out at 5.96%; in assay [3], 3.32%. In addition, the Potency result in [2] was “inactive”.

Consider `COc1nc(C)nc(NC(=O)NS(=O)(=O)c2ccccc2Cl)n1`, for which, in assay [5], the activation was -6.7% (inactive). Moreover, the Potency result in assay [6] and in assay [4] was “inactive” each time. Further, the max response in assay [3] was -7.69%. For the same molecule, the result in assay [7] was inactive.

Take `CCOP(=O)(OCC)SCCSCC`: the max response in assay [3] was -10.7%. In addition, in assay [11], the activation is 0.345% (inactive). Further, the molecule was classed as inactive in [7].

Regarding `Brc1c(Br)c(Br)c(Br)c(Br)c1Br`, in assay [5], the activation is -0.0722% (inactive). The Potency result in assay [6] and in [2] was “inactive” in each case. The max response was -24.6% in assay [1] and -7.75% in assay [3]. Besides, the call in assay [7] was inactive.

Consider `C=CC(=O)OCCCCCC(C)C`, for which the figures for the activation in [8], in [10] and in assay [11] were 3.1% (inactive), 1.09% (inactive) and 1.07% (inactive), respectively. Moreover, the Potency result in assay [9], in assay [2] and in assay [4] was “inactive” throughout. The values for the max response in [1] and in assay [3] were 38.5% and -13.5%, respectively.

On to `COc1cc(Cl)c(OC)cc1Cl`, for which the values for the activation in [5] and in [11] were -1.33% (inactive) and -1.99% (inactive), respectively. Further, the Potency entry in assay [6] and in assay [4] was “inactive” throughout. For the same molecule, in assay [3], the max response was -12.5%.

`COP(=O)(OC)O/C(C)=C/C(=O)N(C)C`: the max response in assay [1] is -17.4%. In addition, the activation in assay [11] was -1.74% (inactive). For the same molecule, the result in [7] was inactive.

For `CCOP(=S)(OCC)SCC(=O)NC(C)C`, the Potency entry in assay [12], in assay [9], in assay [6] and in assay [4] was “inactive” throughout. In addition, the activation in assay [10] was 0.181% (inactive); in assay [5], 3% (inactive); in assay [11], 0.608% (inactive). Moreover, the max response in assay [3] is -3.21%.

Consider `CCOP(=S)(OCC)Oc1ncn(-c2ccccc2)n1`, for which the activation was 5.78% (inactive) in [8] and 2.14% (inactive) in assay [10]. Moreover, the Potency entry in assay [12], in assay [9] and in assay [2] was “inactive” throughout. Also, the max response in assay [1] turned out to be 1.15%.

Take `CCCCC(C#N)(Cn1cncn1)c1ccc(Cl)cc1` (stereo not given): the activation in [5] was -4.2% (inactive) and -7.49% (inactive). Besides, the max response in [1] came out at 26.8%; in [3], 3.82%. In addition, the Potency result in assay [2] was “inactive”.

Take `CC1(C)CN=C(NN=C(/C=C/c2ccc(C(F)(F)F)cc2)/C=C/c2ccc(C(F)(F)F)cc2)NC1`: the Potency in [12] was 35.5 µM (active); in assay [9], 31.6 µM (active). Besides, the max response in assay [1] is -117%. For the same molecule, in [7], the result was inactive.

`c1cc(OCC2CO2)cc(OCC2CO2)c1` (stereo not given): the Potency is 15.8 µM (active) in assay [13], 31.6 µM (active) in assay [15] and 29.8 µM (active) in [4]. Moreover, the Potency entry in [14], in [12], in assay [6] and in assay [2] was “inactive” each time. Also, the activation in assay [8] was -20.7% (inactive); in assay [10], 0.408% (inactive). In addition, in assay [1], the max response was 21.9%.
